Results filed as inconclusive are left out. Calls of active or inactive are those of the source. Calls come from the whole dose curve; as a rule, active = well fitted curve in the direction sought with a large enough effect; inconclusive = small, poorly fitted or top-dose-only effect, or another doubt; inactive = no such curve, though single readings can be large; an effect the other way counts as inactive or inconclusive.
Columns and labels:
HEK293T [1] = assay: qHTS assay to identify novel small-molecules to repurpose for Merkel cell carcinoma treatment (AID 1296009); settings: MCC and control cell lines, CellTiter-Glo viability, 72 h; at 44.8 µM (top of the series) unless noted; note: nearly all actives have a fitted effect of over 60% in size
In short: (§1)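 After compound transfer in DMSO, plates were kept 72 hr at 37 degree celsius. Luminescent ATP signal from CellTiter-Glo served as viability measure, normalized against DMSO and no-cell controls.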

MCC-13 = assay: as above; settings: MCC and control cell lines, CellTiter-Glo viability, 72 h; series mostly up to 46 µM
In short: as §1

MCC-26 = assay: as above; settings: MCC and control cell lines, CellTiter-Glo viability, 72 h; series mostly up to 46 µM
In short: as §1

MKL-1 = assay: as above; settings: MCC and control cell lines, CellTiter-Glo viability, 72 h; series mostly up to 46 µM
In short: as §1

MKL-2 = assay: as above; settings: MCC and control cell lines, CellTiter-Glo viability, 72 h; series mostly up to 46 µM
In short: as §1

UISO = assay: as above; settings: MCC and control cell lines, CellTiter-Glo viability, 72 h; series mostly up to 46 µM
In short: as §1

WaGa = assay: as above; settings: MCC and control cell lines, CellTiter-Glo viability, 72 h; series mostly up to 46 µM
In short: as §1

C33A = assay: Primary qHTS to identify gynecologic anti-cancer compounds using libraries of approved drugs and bioactive compounds (AID 1345084); settings: Gynecologic cancer cell panel viability, ATPlite luminescence, 48 h; series mostly up to 57.5 µM; note: nearly all actives have a fitted effect of over 55% in size
In short: (§2)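 Cell viability after 48 h drug treatment, ATPlite luminescence readout; five doses.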

CAOV3 = assay: as above; settings: Gynecologic cancer cell panel viability, ATPlite luminescence, 48 h; series mostly up to 57.5 µM
In short: as §2

CASKI = assay: as above; settings: Gynecologic cancer cell panel viability, ATPlite luminescence, 48 h; series mostly up to 57.5 µM
In short: as §2

Es-2 = assay: as above; settings: Gynecologic cancer cell panel viability, ATPlite luminescence, 48 h; series mostly up to 57.5 µM
In short: as §2

HeLa = assay: as above; settings: Gynecologic cancer cell panel viability, ATPlite luminescence, 48 h; series mostly up to 57.5 µM
In short: as §2

Hek293T [2] = assay: as above; settings: Gynecologic cancer cell panel viability, ATPlite luminescence, 48 h, control line for the selectivity index; series mostly up to 57.5 µM
In short: as §2

JEG-3 = assay: as above; settings: Gynecologic cancer cell panel viability, ATPlite luminescence, 48 h; series mostly up to 57.5 µM
In short: as §2

OV90 = assay: as above; settings: Gynecologic cancer cell panel viability, ATPlite luminescence, 48 h; series mostly up to 57.5 µM
In short: as §2

SKOV3 = assay: as above; settings: Gynecologic cancer cell panel viability, ATPlite luminescence, 48 h; series mostly up to 57.5 µM
In short: as §2

Tov-21-G = assay: as above; settings: Gynecologic cancer cell panel viability, ATPlite luminescence, 48 h; series mostly up to 57.5 µM
In short: as §2

Tov112D = assay: as above; settings: Gynecologic cancer cell panel viability, ATPlite luminescence, 48 h; series mostly up to 57.5 µM
In short: as §2

NIH3T3 = assay: qHTS assay to identify novel small-molecules to repurpose for Merkel cell carcinoma treatment (AID 1296009); settings: MCC and control cell lines, CellTiter-Glo viability, 72 h; at 44.8 µM (top of the series) unless noted; note: nearly all actives have a fitted effect of over 60% in size
In short: as §1

PA-1 = assay: Primary qHTS to identify gynecologic anti-cancer compounds using libraries of approved drugs and bioactive compounds (AID 1345084); settings: Gynecologic cancer cell panel viability, ATPlite luminescence, 48 h; series mostly up to 57.5 µM; note: nearly all actives have a fitted effect of over 55% in size
In short: as §2

Measured: Potency

NC(=O)NC1N=C([O][Al])NC1=O (centres undefined)
not listed: NIH3T3 | PA-1
inactive: all other assays above

NS(=O)(=O)c1cc(C(=O)NN2C[C@H]3[C@H]4CCC(C4)[C@H]3C2)ccc1Cl
not listed: HEK293T [1]
inactive: all other assays above

CCC(=O)O[C@H]1[C@H](O[C@@H]2[C@@H](C)[C@H](O[C@H]3C[C@@](C)(OC)[C@@H](O)[C@H](C)O3)[C@@H](C)C(=O)O[C@H](CC)[C@@](C)(O)[C@H](O)[C@@H](C)C(=O)[C@H](C)C[C@@]2(C)O)O[C@H](C)C[C@@H]1N(C)C
not listed: Hek293T [2] | NIH3T3
inactive: all other assays above

CSCC[C@H](NC(=O)[C@H](Cc1c[nH]c2ccccc12)NC(=O)CCNC(=O)OC(C)(C)C)C(=O)N[C@@H](CC(=O)O)C(=O)N[C@@H](Cc1ccccc1)C(N)=O
not listed: HEK293T [1]
inactive: all other assays above

O=C1Nc2cc(Cl)ccc2Oc2ccccc21
not listed: UISO | NIH3T3
inactive: all other assays above

CCn1ccc(NS(=O)(=O)c2ccc(N)cc2)nc1=O
not listed: HEK293T [1]
inactive: all other assays above

CC(=O)OC[C@H]1O[C@@H](OC(C)=O)[C@H](OC(C)=O)[C@@H]1OC(C)=O
not listed: HEK293T [1]
inactive: all other assays above

CC(C)=CCC/C(C)=C/CC/C(C)=C/CCC(=O)OC/C=C(\C)CCC=C(C)C
not listed: HEK293T [1]
inactive: all other assays above
